The values that follow come from PubChem BioAssay (NCI).

Common to all, as to test: NCI-60 one-dose screen, 48 h (100 = growth as untreated, 0 = no growth, -100 = all killed)
Details in all cases: 10 µM unless noted

For experiment [1], the system named is NCI-H23 lung.
The test system of experiment [2] is NCI-H226 lung.
The test system of experiment [3] is NCI-H322M lung.
In experiment [4] the test system is HOP-62 NSCLC.
Experiment [5] deals with NCI-H460 lung.
In experiment [6] the test system is HOP-92 NSCLC.
For experiment [7], the system named is NCI-H522 lung.
The test system of experiment [8] is A549/ATCC NSCLC.
The test system of experiment [9] is 786-0 renal.
The test system of experiment [10] is COLO 205 colon.

The panel holds about 83,000 compounds, 20% with a hit somewhere; the sample as a whole holds those more often.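 In brief: 96-well plates, 48 h treatment, single concentration, percent growth endpoint.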 A number with no mark means an inactive call. The source made the active and inactive calls. Rule for the calls: active = growth percent below 10; inactive = the rest.

In the case of `COc1ccc(NC(=O)Nc2ccc(OCCCCCC(=O)NO)cc2)cc1`, the growth in [1] is 98%; in [2] it was 100%; in experiment [3] it was 94.7%; in [4], 102%; in [5], 96.3%; in [6] it was 94%. The growth in [7] was 68.1%; in [8], 90.3%; in experiment [9] it was 97.1%; in experiment [10], 110%.
In the case of `COc1cc(OC)c(C(=O)C(CN(C)C)CN(C)C)cc1OC`, the growth was 96.5% in experiment [1]; 108% in [2]; 108% in experiment [3]; 84.7% in experiment [4]; 109% in [5]; 40% in experiment [6]. For the same molecule, the growth is -73.7% (active) in experiment [7], 109% in [8], 7.98% (active) in experiment [9] and -85.4% (active) in experiment [10].
As for `COc1ccc(C2CC(c3cc(OC)c(OC)c(OC)c3)=NO2)cc1OCCCCOc1cc2c(cc1OC)C(=O)N1CCC[C@H]1C=N2` (stereo not given in full), the growth in experiment [1] is -16% (active); in experiment [2], -0.71% (active); in experiment [3] it was 17.4%; in experiment [4], 22.8%; in experiment [5], -14.8% (active); in experiment [6], 20.3%. The growth was -32.5% (active) in experiment [7], 20% in experiment [8], -35.3% (active) in experiment [9] and -32.9% (active) in [10].
Consider `CNC1=C([N+](=O)[O-])C(c2ccc(OC)cc2)C(C#N)=C(c2cccs2)O1` (stereo not given), for which the growth in experiment [1] was 103%; in experiment [2] it was 99.8%; in experiment [3], 103%; in experiment [4], 99.6%; in [5], 109%; in [6] it was 125%. For the same molecule, the growth in experiment [7] was 102%; in [8] it was 102%; in experiment [9] it was 110%; in experiment [10], 111%.
`CN(C)c1ccc(-c2nc(-c3ccccc3)c(-c3ccccc3)[nH]2)cc1`: the growth in [1] is 92.2%; in experiment [2] it was 106%; in [3], 85.9%; in experiment [4], 100%; in experiment [5], 88.9%; in experiment [6], 52.2%. The growth in [7] was 77.4%; in experiment [8], 99.5%; in experiment [9], 94.6%; in experiment [10] it was 129%.
With `COC(=O)C(Cc1ccccc1)NC(=O)c1ccc(NC(=O)c2[nH]c(C)c(Cl)c2Cl)c(OC(C)C)c1` (stereo not given), the growth in [1] is 70%; in experiment [2] it was 88.6%; in [3] it was 102%; in experiment [4], 90.3%; in experiment [5] it was 6.05% (active); in experiment [6], 101%. Moreover, the growth in [7] is 93.9%; in experiment [8], 6.57% (active); in experiment [9], 39.5%; in experiment [10], 102%.
For the molecule `N#C/C(=C\C=C\c1ccc(-c2cc(Cl)ccc2Cl)o1)c1nc2ccccc2s1`, the growth in experiment [1] was 83.7%; in experiment [2] it was 78.3%; in experiment [3], 95%; in experiment [4], 87.7%; in experiment [5] it was 103%; in experiment [6], 89.1%. The growth in [7] was 94.4%; in experiment [8] it was 99.4%; in experiment [9], 102%; in experiment [10] it was 92.9%.
For `Cc1ccc(-c2nc3nc(-c4ccccc4)nc(N4CCCN(S(C)(=O)=O)CC4)c3o2)cc1`, the growth in experiment [1] was 86.6%; in [2], 58.1%; in [3], 93.9%; in experiment [4] it was 66.5%; in experiment [5], 4.39% (active); in experiment [6], 84.9%. Besides, the growth in experiment [7] is 78.8%; in experiment [8], 38.8%; in experiment [9], 87.7%; in experiment [10], 86.5%.
For `COC(=O)/C=C1/SC(=Nc2ccc([N+](=O)[O-])cc2)N(CCc2c[nH]c3ccc(O)cc23)C1=O`, the growth in [1] was 64.9%; in experiment [2], 86.1%; in [3], 87.5%; in [4] it was 27.5%; in experiment [5], 17.4%; in experiment [6], 27.3%. Moreover, the growth in [7] was 57.4%; in experiment [8], 69.3%; in experiment [9], 44.2%; in experiment [10] it was 78.1%.
For `COCCn1cc(-c2csc(-c3c[nH]c4ccc(Br)cc34)n2)c2cccnc21`, the growth in experiment [1] is 32.3%; in [2], 58%; in experiment [3] it was 59.5%; in experiment [4] it was 45.4%; in experiment [5] it was 20.7%; in [6], 2.14% (active). Moreover, the growth in [7] was -28.3% (active); in experiment [8] it was 23.1%; in experiment [9], -4.75% (active); in [10] it was 24.9%.
Consider `Nn1c(=O)c(=O)[nH]c2c(cnn2-c2ccccc2)c1=O`, for which the growth in experiment [1] is 108%; in experiment [2] it was 94.2%; in [3] it was 108%; in experiment [4], 86.2%; in experiment [5] it was 117%; in [6] it was 106%. For the same molecule, the growth in [7] was 96.2%; in experiment [8], 101%; in experiment [9] it was 103%; in experiment [10], 121%.
`Cc1ccc2c(-c3nnc(N)s3)cc(=O)oc2c1C`: the growth is 95.5% in experiment [1]; 97.5% in [2]; 98.5% in experiment [3]; 101% in experiment [4]; 102% in experiment [5]; 106% in experiment [6]. The growth in [7] is 102%; in experiment [8] it was 104%; in experiment [9], 92.4%; in experiment [10], 119%.
For `CCOC(=O)c1[nH]c2c(c1C)-c1[nH]c(=O)c(S(=O)(=O)c3ccccc3)cc1SC2`, the growth in [1] is 35.4% [100 µM]; in experiment [2], 37.9% [100 µM]; in experiment [3], 42.4% [100 µM]; in experiment [4], 34.3% [100 µM]; in [5], 38.2% [100 µM]; in experiment [6], -27.4% [100 µM] (active). For the same molecule, the growth in [7] is -0.182% [100 µM] (active); in [8] it was 43.7% [100 µM]; in experiment [9] it was 21.1% [100 µM]; in experiment [10], -25.8% [100 µM] (active).
On to `C=C1C(=O)O[C@H]2[C@H]1CC/C(COC(=O)c1cc3cc(Cl)ccc3[nH]1)=C\CC[C@@]1(C)O[C@@H]21`, for which the growth in [1] was -64.9% (active); in experiment [2], -64.2% (active); in experiment [3] it was 44.3%; in experiment [4], -63.6% (active); in [5] it was 6.97% (active); in experiment [6] it was -80.3% (active). Besides, the growth is -81.1% (active) in experiment [7], -67.5% (active) in experiment [8], -90.5% (active) in experiment [9] and -77.6% (active) in experiment [10].
In the case of `CC[C@]12C=CCN3CC[C@@]4(c5ccc(OC)cc5N(C)[C@H]4[C@@](O)(C(=O)OC)[C@@H]1OC(=O)CCC[P+](c1ccccc1)(c1ccccc1)c1ccccc1)[C@@H]32`, the growth is -8.66% (active) in experiment [1]; 14% in experiment [2]; 35.6% in experiment [3]; 2.56% (active) in experiment [4]; 6.11% (active) in experiment [5]; -40% (active) in experiment [6]. Further, the growth is -35.4% (active) in experiment [7], 13.4% in experiment [8], 20.6% in [9] and -87.9% (active) in [10].
Consider `C=C(C)[C@@H]1CCC[C@]2(C(=O)N3CCN(C)CC3)CC[C@]3(C)[C@@H](CC[C@@H]4[C@@]5(C)CC/C(=N\NC(=O)c6ccncc6)C(C)(C)[C@@H]5CC[C@]43C)[C@@H]12`, for which the growth was 93.3% in [1]; 101% in [2]; 93.7% in [3]; 96.9% in experiment [4]; 88% in [5]; 107% in experiment [6]. Further, the growth in [7] was 98.3%; in experiment [8] it was 99.5%; in [9], 93.6%; in experiment [10], 99.1%.
As to `Cc1c(CN)cc(-c2ccc(Cl)cc2)n1-c1ccccc1`, the growth was 73.8% in experiment [1]; 38.4% in experiment [2]; 88.4% in experiment [3]; 91.6% in [4]; 75.5% in experiment [5]; 90.1% in experiment [6]. Also, the growth is 68% in experiment [7], 75.2% in experiment [8], 90.8% in [9] and 110% in [10].
As for `COc1ccc(-c2nc(/C=C3\C(=O)N(C)c4ccccc43)c3ccccn23)cc1`, the growth in experiment [1] was 76.2%; in [2], 63.8%; in experiment [3], 88.3%; in [4], 62.7%; in experiment [5], 63.4%; in [6], 84.1%. The growth was 58.7% in [7], 88.7% in experiment [8], 38.3% in [9] and 119% in experiment [10].
In the case of `COc1ccc(C(=O)Cn2c(C(=O)c3ccc(OC)cc3)nc3ccccc32)cc1`, the growth was 50.5% in experiment [1]; 37.4% in experiment [2]; 76.6% in [3]; 37.8% in experiment [4]; 10.5% in [5]; 45.2% in [6]. In addition, the growth is -27.7% (active) in [7], 41.3% in experiment [8], 36.3% in experiment [9] and 38.8% in [10].
Take `Clc1c(Cl)[n+](Cc2ccc3ccccc3c2)cn1Cc1ccc2ccccc2c1`: the growth is 32.8% in [1]; 44.4% in experiment [2]; 51% in experiment [3]; -27.6% (active) in experiment [4]; 26.1% in [5]; -12.1% (active) in [6]. Further, the growth in [7] is -52.5% (active); in experiment [8], 52.5%; in experiment [9], -8.06% (active); in experiment [10] it was -73.9% (active).
As for `O=C(N/N=C\c1cccc([N+](=O)[O-])c1)N/N=C/c1cccc([N+](=O)[O-])c1`, the growth in experiment [1] was 101%; in [2] it was 92.4%; in [3] it was 104%; in [4], 92.9%; in experiment [5], 107%; in [6] it was 105%. For the same molecule, the growth in experiment [7] was 98.9%; in experiment [8] it was 100%; in [9], 111%; in experiment [10] it was 119%.
On to `O=C1/C=C/[C@@H](O)[C@@H]2C[C@@H](O)C[C@H]2/C=C/CCC[C@H](CCO)O1`, for which the growth in [1] is 10.2%; in [2] it was -38.9% (active); in [3], 29.3%; in experiment [4], 31%; in [5], 15.9%; in experiment [6], -7.37% (active). In addition, the growth is -12.4% (active) in [7], 17.7% in experiment [8], -51.7% (active) in experiment [9] and -66.9% (active) in experiment [10].
With `CC(C)(C)n1cc(-c2ccnc(NCCCNS(=O)(=O)c3ccc(C(F)(F)F)cc3)c2)c(-c2cccc(F)c2)n1`, the growth in [1] was 82%; in [2], 91.1%; in [3], 103%; in experiment [4], 92.7%; in experiment [5], 76.7%; in experiment [6], 90.1%. The growth in [7] is 73.7%; in experiment [8], 64.1%; in experiment [9], 88.3%; in [10] it was 76.9%.
With `CCNc1ccc(-c2nc3ccccc3n3cccc23)cc1`, the growth in [1] was 79.6%; in [2] it was 68.8%; in experiment [3], 76.7%; in experiment [4], 83.4%; in experiment [5], 88.8%; in [6], 63.7%. Besides, the growth was 71.3% in [7], 75.6% in experiment [8], 86% in experiment [9] and 95.2% in experiment [10].
With `O=C(Nc1cnc(Nc2ccc(N3CCOCC3)nc2)nc1Oc1ccc(C(F)(F)F)cc1)c1ccncc1`, the growth in experiment [1] was 70%; in experiment [2] it was 92.8%; in experiment [3] it was 87.3%; in [4], 93.1%; in [5], 74.3%; in experiment [6], 94.1%. The growth is 82.8% in [7], 80.5% in experiment [8], 96.8% in experiment [9] and 99.8% in experiment [10].
